D3 ag = qHTS of D3 Dopamine Receptor Agonist: qHTS | D3R DiscoveRx beta-arrestin cells, luminescence, 90 min | D(3) dopamine receptor (Homo sapiens), P35462 | max activation, % | 410,000 compounds, 0.58% hits; in the data active = max activation above about 30%; note: 0% is about no effect
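Agonist-mode cell screen: cells plated at 1500/well and incubated overnight at 37 °C, then exposed to library compounds for 90 min at 37 °C. Detection reagent was added for 30–60 min at room temperature, and luminescence was read.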
ERG Ets-DNA blk = qHTS for Small Molecule Inhibitors of the ERG Ets/DNA interaction; fluorescence polarization, His-ERG Ets domain / labelled DNA; Potency, µM (doses to about 76.9 µM), for inactives: at the top dose FP activity, negative = inhibition, actives largely listed as inhibitors; 370,000 compounds, 0.028% hits; active = well fitted inhibition curve with a large enough effect in the polarisation, with a control signal flat; inconclusive = small, poorly fitted or top-dose-only effect, or effect the other way, or a change in a side signal; inactive = no such curve, though single readings can be large or run the other way; the % refers to the polarisation;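 note: polarization taken with two DNA probes labelled with fluorescein and Texas red; potency is the fitted concentration of half-maximal effect; % of control where 0% means no effect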
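His-tagged ERG Ets domain (1 uM in the protein solution; 300mM KCl, 50mM Tris-HCl, 1mM EDTA, 1mM DTT, pH 7.5) received compound, then a probe mix of 5 nM fluorescein-DNA and 100nM Texas-615-DNA. Fluorescence polarization was read for both dyes.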
D1 PAM = Potentiators of Human D1 Dopamine Receptor: qHTS; D(1A) dopamine receptor (Homo sapiens), P21728; HEK293 TREx D1 cells, calcium flux, dopamine EC20 potentiation; potentiation, % at 10 µM; 360,000 compounds, 0.036% hits; in the data active = potentiation above about 30%; note: 0% is about no effect
Target sequence (P21728 whole entry, looked up): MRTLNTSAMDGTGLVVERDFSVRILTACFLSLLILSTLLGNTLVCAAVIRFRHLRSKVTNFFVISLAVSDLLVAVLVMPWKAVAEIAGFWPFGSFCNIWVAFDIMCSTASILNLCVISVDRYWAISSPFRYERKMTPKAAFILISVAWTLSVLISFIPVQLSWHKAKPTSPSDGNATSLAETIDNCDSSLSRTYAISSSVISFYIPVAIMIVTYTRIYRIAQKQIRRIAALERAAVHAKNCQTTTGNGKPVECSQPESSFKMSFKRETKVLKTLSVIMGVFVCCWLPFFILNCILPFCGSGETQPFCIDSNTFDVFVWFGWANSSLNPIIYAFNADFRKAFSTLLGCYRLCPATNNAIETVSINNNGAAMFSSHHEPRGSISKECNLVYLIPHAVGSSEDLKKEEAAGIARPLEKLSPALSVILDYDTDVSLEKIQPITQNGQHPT
D1 antag = Antagonist of Human D 1 Dopamine Receptor: qHTS. D(1A) dopamine receptor (Homo sapiens), P21728. HEK293 TREx D1 cells, calcium flux, dopamine EC80; stronger effect = lower value. activity change, negative = inhibition, % at 10 µM. 360,000 compounds, 3.2% hits. AID 504652, 2011; in the data active = activity change below about -30%; note: % is set by controls: 0 for no effect and ±100 for the full control effect
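Calcium flux readout: force-coupled, inducible Hek293 Trex D1 line, cells induced overnight at 30 C with tetracycline, dye-loaded 30–90 min at RT. Antagonism scored against EC80 dopamine challenge given 180 s after compound.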
D1 agonist = Allosteric Agonists of the Human D1 Dopamine Receptor: qHTS; HEK293 T-REx D1 cells, calcium flux, agonist mode; 360,000 compounds, 1% hits; D(1A) dopamine receptor (Homo sapiens), P21728; activation, % at 2 µM; in the data active = activation above about 30%; note: 0% is about no effect
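Agonism was scored from calcium flux recorded over 180 s (1 read/s) after pintool compound addition, following a 10-cycle baseline. Cells were inducible force-coupled HEK293 TREx D1, plated overnight at 30 C and loaded with no-wash calcium dye.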
DRD3 antagonist = qHTS of D3 Dopamine Receptor Antagonist: qHTS | D3R cells, DiscoveRx beta-arrestin luminescence, antagonist mode; stronger effect = lower value | max response, negative = inhibition, % | 360,000 compounds, 2.5% hits | AID 652054, 2013; in the data active = max response below about -50%; inconclusive = no clear call, values can overlap the other calls; note: % is set by controls: 0 for no effect and ±100 for the full control effect
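Cells expressing the human receptor were seeded at 1500 cells/well, incubated overnight at 37 degrees C in 5% CO2, then exposed to library compounds with dopamine controls for 90 minutes at 37 degrees C before luminescent detection.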
Active calls of the source: *; ? = inconclusive; . = no result given; ! = not active in a repeat. Most compounds without a hit are left out; they make up all but 6.1% or so of the library.

SMILES	D3 ag	ERG Ets-DNA blk	D1 PAM	D1 antag	D1 agonist	DRD3 antagonist
Cc1ccc(CN(Cc2ccco2)C(=O)COc2ccc(C)c(C)c2)cc1	-26	5%	-3	-29	10	.
Cc1cc(N/N=C/c2ccccc2O)nc(-c2ccccc2O)n1	-1	4%	-6	-12	0	-131*
O=S(=O)(NCc1ccccc1Cl)c1ccc(-n2cccn2)cc1	0	-6%	-3	-31*	9	0
COc1ccc(CNCCNC(=O)c2nonc2N)cc1OC	-24	1%	-7	8	-1	-9
COC(=O)c1ccc(Oc2c(C)oc3cc(OCc4cnn(-c5ccccc5)c4)ccc3c2=O)cc1	-2	-2%	2	4	4	54
O=C(N/N=C/C=C/c1ccccc1[N+](=O)[O-])c1ccncc1	-10	-6%	-3	0	0	19
CCOc1ccccc1C(=O)NC1CC2CCCC(C1)N2C1CC1 (stereo unspecified)	-4	5%	-13	-28	2	-24
CCN(C(=O)COC(=O)CSc1ccc(F)cc1)c1c(N)n(Cc2ccccc2)c(=O)[nH]c1=O	-7	0%	1	18	0	-1
Cc1ccc2oc(=O)cc(/C=C/c3ccccc3)c2c1	-9	-7%	-5	-4	4	-13
Cc1ccc(S(=O)(=O)N2CCCCC2C(=O)N2CCN(Cc3ccccc3)CC2)cc1 (stereo unspecified)	-45	-8%	-7	2	1	-52*
CC(=O)Nc1ccc(Nc2c3c4c(cccc4n(C)c2=O)C(=O)c2ccccc2-3)cc1	-6	-22%	15	18	13	8
Cc1cc(C)nc(SCC(=O)Nc2ccc(S(=O)(=O)Nc3cc(C)on3)cc2)n1	-10	-11%	.	.	.	-10
Cc1nc(-c2ccc(Cl)cc2)sc1C1(C)CC(c2cccc([N+](=O)[O-])c2)=NO1 (stereo unspecified)	6	-3%	-3	-17	4	6
CCCCN(CC)CCNC(=O)c1cc2c(-c3ccc(Cl)cc3)nn(C)c2s1	-13	?	-1	6	66*!	-62*
CCOC(=O)C1CCN(Cc2ccc(F)c(Br)c2)CC1	-49	15%	-1	-2	0	-78*
Cc1ccc(CN(C(=O)COc2ccccc2[N+](=O)[O-])c2ccccn2)o1	38*	0%	0	8	-2	.
Cc1cc(NC(=O)CS(=O)(=O)c2cn(Cc3cccc(F)c3)c3ccccc23)no1	1	-4%	2	-4	2	-19
CCN1C(=O)/C(=C\N2CCCCCC2)SC1=S	-3	6%	-4	8	5	2
COc1ccccc1OCCNC(=O)c1ccc(C)c(S(=O)(=O)N2CCOCC2)c1	0	-2%	-7	-6	30*	9
COc1ccc(C(NC(=O)C2CCN(CCCc3ccccc3)CC2)c2ccccn2)cc1 (stereo unspecified)	6	.	.	.	.	-22
NC(=S)Nc1cc2ccccc2c2ccccc12	-3	-11%	-7	7	3	-64*
O=C(Nc1ccc(Cl)cn1)c1ccc2[nH]c(=O)c(=O)[nH]c2c1	2	2%	-2	-30*	1	8
O=C(CCc1nnc2ccc(NCc3ccccc3)nn12)NCC1CCN(C2CCCC2)C1 (stereo unspecified)	-9	8%	-6	-84*	0	9
CCN1CCN(CCNC(=O)c2ccc(/C=C3/Sc4ccccc4N(Cc4ccccc4C)C3=O)cc2)CC1	-3	-1%	-14	-21	40*	-1
Fc1cccc(CSc2ccc(-c3ccco3)nn2)c1	5	.	-5	6	4	32
SMILES	D3 ag	ERG Ets-DNA blk	D1 PAM	D1 antag	D1 agonist	DRD3 antagonist
CCOC(=O)C1CCCN(Cc2ccc(O)c(OC)c2)C1 (stereo unspecified)	-10	-16%	-10	14	2	?
CC(=O)Nc1ccc(CN2CCN(C3CCCCC3)C(CCO)C2)cc1 (stereo unspecified)	5	-8%	-4	-6	36*	18
CCOC(=O)Cc1csc(NC(=O)c2ccc(Br)s2)n1	.	.	-7	-36*	6	.
CCc1noc(C)c1C(=O)OC(C)C(=O)Nc1ccc(Cl)cn1 (stereo unspecified)	2	1%	8	25	1	-4
CCOc1cc(/C=N/NC(=O)c2nnn(-c3nonc3N)c2C)ccc1OCc1cccc(F)c1	-4	2%	4	-5	1	2
Fc1ccc(-n2c(=S)[nH]c3cccnc32)cc1	-9	1%	-6	-33*	-2	-14
O=C(c1c(F)cccc1F)N1CCN(c2cccc(C(F)(F)F)c2)CC1	4	-10%	-8	-9	9	16
O=C(CCCC(=O)c1ccc(F)cc1)c1ccc(F)cc1	-9	13%	2	-2	4	33
COc1cc(C(=O)Nc2ccc(C(=O)NCC3CCCO3)cc2)cc(OC)c1OC (stereo unspecified)	1	-3%	-1	-4	2	39
OC(C#CCN1CCCCC1)c1ccccc1 (stereo unspecified)	-14	-6%	-3	1	2	-51*
Cc1cc(C)c(C(N)=O)c(SCC(=O)c2ccc(Cl)cc2)n1	1	-3%	.	.	.	-60*
COc1ccc(NC(=O)NC2CCCc3ccccc32)cc1OC (stereo unspecified)	2	-12%	-4	-22	1	-4
CCOc1ccccc1NC(=S)N1CCCCCC1	1	4%	4	-37*	9	3
CCN(CC)c1ccc(/C=C2\SC(N)=NC2=O)cc1	-2	7%	0	8	60*	-15
COc1cccc(COC(=O)C2CCN(S(=O)(=O)c3ccc(C)cc3C)CC2)c1OC	4	-10%	-18	-44*	18	11
Cc1ccc(C2=NO[C@@](CC(=O)O)(C(=O)Nc3ccc4c(c3)OCCO4)C2)cc1	95*	-5%	-4	-3	3	0
O=C(NCCOc1ccc(F)cc1)C1CCC(=O)N(CCN2CCOCC2)C1 (stereo unspecified)	-24	2%	-5	-53*	0	-14
O=C(Nc1cccc(C(F)(F)F)c1)C1CCCO1 (stereo unspecified)	-1	-1%	3	-5	1	9
COC(=O)c1ccc(C)c(NC(=O)CN(c2ccc3c(c2)OCO3)S(C)(=O)=O)c1	2	5%	0	-6	0	0

Screening results: PubChem, National Center for Advancing Translational Sciences (NCATS)
